Screening results: PubChem BioAssay, National Center for Advancing Translational Sciences (NCATS)
In the library only some 18% were active in any assay of this set; here they are far more common.
TDP1 block: TDP1 (human) enzyme inhibition | recombinant TDP1, AlphaScreen DNA substrate cleavage | Potency, µM (series often up to 130 µM), without a hit: top-dose activity change, negative = inhibition, most hits filed as inhibitors | actives 0.28% (n = 350,000) | AID 485290; further: potency means the concentration at half of the fitted maximal effect; nearly all actives have a fitted effect of over 40% in size
Target sequence (Q9NUW8 whole entry, looked up): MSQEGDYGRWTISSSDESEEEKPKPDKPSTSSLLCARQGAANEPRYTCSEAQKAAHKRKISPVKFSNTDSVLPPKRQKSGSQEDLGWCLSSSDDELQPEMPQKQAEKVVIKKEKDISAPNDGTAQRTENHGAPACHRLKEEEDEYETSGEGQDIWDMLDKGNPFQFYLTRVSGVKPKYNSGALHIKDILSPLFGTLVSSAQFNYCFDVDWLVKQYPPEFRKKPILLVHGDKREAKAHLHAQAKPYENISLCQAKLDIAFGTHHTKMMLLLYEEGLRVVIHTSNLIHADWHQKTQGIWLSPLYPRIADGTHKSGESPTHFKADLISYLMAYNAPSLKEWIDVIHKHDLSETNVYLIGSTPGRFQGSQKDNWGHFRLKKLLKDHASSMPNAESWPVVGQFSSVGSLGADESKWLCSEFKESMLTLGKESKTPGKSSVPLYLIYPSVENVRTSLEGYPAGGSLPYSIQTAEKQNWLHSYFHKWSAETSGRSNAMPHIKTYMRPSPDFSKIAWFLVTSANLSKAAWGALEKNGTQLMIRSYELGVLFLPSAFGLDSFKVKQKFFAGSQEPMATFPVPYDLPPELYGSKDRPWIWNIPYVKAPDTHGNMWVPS
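Enzyme-compound mixtures sat 15 min at room temperature, followed by a 5 min reaction with 15 nM final substrate and 10 min with AlphaScreen beads. Recombinant human Tdp1 was used at 1 nM final.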
Six1-Eya2 blk: Six1/Eya2 interaction inhibition; AlphaScreen GST-Six1/His-Eya2 binding, biochemical; active compounds read low; Q15475+O00167; AID 651725; actives 0.56% (n = 360,000); activity change, % (no concentration beside the values); in the data active means activity change below about -65%; inconclusive means mostly about -30% to -63%
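AlphaScreen luminescence read after one hour at 37 °C in darkness. Pin-transferred compounds met GST-Six1 and His-Eya2 protein (5X stock 250 nM/500 nM) plus glutathione donor and Ni-chelate acceptor beads (5X, 50 ug/mL).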
IL1B secr inh: inflammasome signaling inhibition, IL-1 beta readout; AID 743279; actives 4.7% (n = 360,000); activity change, % at 57.5 µM; THP-1 LPS/ATP IL-1B secretion, AlphaLISA, 16 h; active compounds read low; in the data active means activity change below about -50%; inconclusive means mostly about -30% to -49%
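Secreted IL-1B measured by AlphaLISA bead assay after 16 h compound exposure of THP-1 cells; compounds (final up to 57.5 uM) added 1 h before LPS (250 ng/mL) and ATP (1.25 mM) stimulation; lower signal means less secretion.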
DT40 TDP1 no CPT: qHTS for Inhibitors of human tyrosyl-DNA phosphodiesterase 1 (TDP1): qHTS in cells in absence of CPT. DT40 Tdp1-/- hTDP1 cells, no CPT, ATP luminescence, 48 h. Potency, µM (doses to about 46.2 µM), for the others: top-dose activity change, negative = growth inhibition, actives largely listed as inhibitors. actives 15% (n = 420,000). AID 686978, 2013; further: potency means the concentration at half of the fitted maximal effect; nearly all actives have a fitted effect of over 55% in size
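Luminescent ATP content (CellTiter-Glo) served as the growth readout. Knockout chicken DT40 cells expressing human TDP1 were exposed to compounds without camptothecin for a minimum 48 hr at 37 °C.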
DT40 TDP1 CPT: DT40-hTDP1 cell growth loss with CPT | chicken DT40 Tdp1-/-;hTDP1 cells + 20 nM CPT, ATP luminescence, 48 h | Potency, µM (series often up to 46.2 µM), inactives show at the highest dose activity change, negative = growth inhibition, usual class: inhibitors | actives 12% (n = 420,000); further: potency means the concentration at half of the fitted maximal effect; nearly all actives have a fitted effect of over 55% in size
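Chicken DT40 Tdp1-/- cells complemented with human TDP1, 400 cells/well, exposed to compounds plus 20 nM camptothecin for at least 48 h at 37 C; viability read as ATP content by CellTiter-Glo luminescence.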
CtBP-E1A inh: CtBP/E1A binding inhibition; activity change, % (test concentration not listed); actives 0.49% (n = 340,000); AID 651724; AlphaScreen GST-E1A/His-CtBP binding, 1536-well; active compounds read low; in the data active means activity change below about -65%; inconclusive means mostly about -30% to -63%
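Protein mix (5X: 125 nM each GST-E1A, His-CtBP) was incubated with pinned compound 2 h at 37 deg C in dark, in 50 mM Tris pH 8.0 buffer with 300 mM NaCl. Glutathione donor and nickel acceptor beads followed; AlphaScreen signal read after 1 h.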
Numbers without * were called inactive; ? = inconclusive; / = no result shown; [ ] = dose if it differs, or a comment. Unless noted, the call rests on the fitted dose curve; in most records, active means well fitted curve in the direction sought with a large enough effect; inconclusive means small, poorly fitted or top-dose-only effect, or another doubt; inactive means no such curve, though single readings can be large; an effect the other way counts as inactive or inconclusive. On the % scale 0 is the no-effect control and ±100 the full control effect.

SMILES	TDP1 block	Six1-Eya2 blk	IL1B secr inh	DT40 TDP1 no CPT	DT40 TDP1 CPT	CtBP-E1A inh
COc1ccccc1NS(=O)(=O)c1cc(NC(=O)c2cccs2)ccc1N1CCOCC1	2.5%	-3.4	20.5	2.59µM*	7.31µM*	-2.3
CCOC(=O)C1CCCN(S(=O)(=O)c2c(C)[nH]c(C)c2C(=O)N2CCCC2)C1 (centres undefined)	1.3%	2.3	13.9	27.1%	4.6%	2.0
Cc1c(C(=O)N2CCc3ccccc32)oc2c1C(=O)CC(C)(C)C2	4.4%	-1.6	-12.0	-27.2%	-17.1%	1.8
CCc1noc(C)c1C(=O)OC(C)C(=O)NCc1ccc(OC)cc1 (centres undefined)	1.1%	7.4	24.8	15.0%	-19.3%	-1.4
Cc1ccc(-c2nc3ccccc3[nH]2)cc1NC(=O)COc1ccc(Cl)cc1Cl	-7.1%	/	/	5.17µM*	6.51µM*	/
CN(CC(=O)Nc1ccc(Cl)c(C(F)(F)F)c1)C(=O)CCN1C(=O)C2CCCCC2C1=O (centres undefined)	/	-0.8	0.6	23.1µM*	23.1µM*	1.3
CCOC(=O)c1ccc(N2CCCCC2)c(NS(=O)(=O)c2cccc(C(F)(F)F)c2)c1	-4.1%	4.5	0.0	?	?	/
CCOc1ccc([N+](=O)[O-])cc1CNC1CCCCCCC1	3.0%	-7.1	-28.4	?	-19.8%	/
O=C(Nc1ccccc1N1CCCCC1)c1ccc(F)cc1	?	20.2	22.8	?	?	14.9
CC(=O)NCCC(=O)Nc1ncc(S(=O)(=O)c2ccc([N+](=O)[O-])cc2)s1	/	4.4	21.7	-17.3%	-18.7%	-18.0
CN(C)CCNc1cccc2sc3ccc(O)cc3c(=O)c12	/	?	-94.7*	0.326µM*	0.184µM*	-66.7*
COC(=O)c1c(C)[nH]c(C(=O)OCC(=O)c2ccc(C)s2)c1C	2.8%	-5.4	-71.9*	?	?	-1.5
CCc1ccc(NC(=O)C2CCN(S(=O)(=O)c3c(C)noc3/C=C\c3ccc(OC)cc3)CC2)cc1	-2.3%	/	/	5.17µM*	8.2µM*	/
Cc1cccc(Cn2c(SCc3ccc(C(=O)N4CCCCCC4)cc3)nc3ccncc32)c1	5.1%	/	/	?	-122.2%	/
O=C(c1ccc2c(c1)[nH]c(=S)n1c3ccccc3nc21)N1CCN(c2ncccn2)CC1	4.5%	-5.0	-22.5	?	20.6µM*	-5.9
COc1ccc(-c2ccc(OC)c([C@H]3[C@H]4C=CC[C@@H](C)[C@@H]4C(=O)N3Cc3ccccc3)c2)cc1	2.4%	-1.4	41.0	14.6µM*	14.6µM*	-3.7
CCOc1ccc2nc(NC(=O)c3ccccc3)sc2c1	2.9%[2.28 µM]	/	/	23.1µM*	13µM*	/
CC1CC(=O)N(c2ccc(NCCc3ccc(O)cc3)c([N+](=O)[O-])c2)C1=O (centres undefined)	2.7%	-22.2	-1.1	14.6µM*	16.4µM*	0.3
CCCCc1ccc(NC(=O)CSc2nc3ccccc3nc2N2CCOCC2)cc1	-2.1%	/	/	25.9µM*	?	/
COc1cc(/C=N/NC(=O)c2ccncc2)ccc1OC(=O)c1cccc(F)c1	5.0%	0.0	15.7	-22.4%	-17.9%	17.1
C#CCNC(=O)C[C@@H]1C[C@@]2(C(=O)OC)CC(C)(C)CC=C2N(Cc2cccc3ccccc23)C1=O	/	-4.2	15.9	18.4µM*	16.4µM*	3.4
CCn1nc(-c2ccccc2C)nc2c(=O)n(C)c(=O)nc1-2	3.2%	/	/	1µM*	1µM*	/
Cc1ccc(NC(=S)NCc2ccc3c(c2)OCO3)cc1C	-8.2%	-12.2	-69.1*	?	-0.2%	-9.3
COc1ccccc1Oc1ccc(S(=O)(=O)NCc2ccccn2)cc1	6.2%	2.7	-4.0	14.1µM*	?	4.4
Cc1ccccc1N(CC(=O)NCCSc1ccccn1)S(=O)(=O)c1ccccc1	6.1%	-10.4	-2.5	?	-5.0%	-5.4
SMILES	TDP1 block	Six1-Eya2 blk	IL1B secr inh	DT40 TDP1 no CPT	DT40 TDP1 CPT	CtBP-E1A inh
Nn1cc(-c2ccccc2)nc1SCC(=O)N1CCN(S(=O)(=O)c2ccc(Cl)cc2)CC1	4.2%	-9.0	-11.1	-21.1%	-10.6%	-7.4
CC(=O)N1CCCN(C(=O)c2ccc3nc(Cc4cccc(Cl)c4)oc3c2)CC1	0.4%	13.5	-3.8	?	?	-0.2
CC(NC(=O)COC(=O)C1CCC1)c1ccccc1 (centres undefined)	0.0%	-2.0	6.7	1.1%	0.5%	-9.2
CCN1C(=O)/C(=C\c2nc3ccccc3c(=O)n2-c2ccccc2)c2ccccc21	1.8%	0.2	?	8.2µM*	13µM*	-6.5
COc1ccc(C2NC(=O)NC(C)=C2C(=O)OC2CCCCC2)cc1 (centres undefined)	/	-1.4	-25.5	?	18.4µM*	3.6
COc1ccc(OC)c(NC(=O)C2(C)CCN2C(=O)CC2CC2)c1 (centres undefined)	/	1.9	20.9	?	-10.5%	0.2
COc1cc(C(=O)NCCC(=O)NCCCN2CCCCC2)cc(OC)c1OC	0.0%	0.1	0.0	-13.1%	-17.0%	14.2
O=C(CCC1CCCN(C(=O)c2ccncc2)C1)NCc1ccc(F)c(F)c1 (centres undefined)	0.0%	11.0	8.8	?	-17.3%	3.9
COc1cccc(CNc2nc3cc(-c4ccccc4C)sc3c(=O)n2C)c1OC	/	-10.2	?	23.1µM*	14.6µM*	-3.0
COCc1ccc(C(=O)N2CCCC(CCC(=O)NCc3ccccc3F)C2)o1 (centres undefined)	-4.8%	5.1	41.6	2.91µM*	3.66µM*	-19.3
C=CC[C@H](CC(=O)NCCO)C(=O)N[C@@H](COC(=O)[C@@H](CC=C)Cc1ccc(F)cc1)Cc1ccccc1	2.5%	-4.3	-7.2	?	20.6µM*	1.7
Nc1cc(OC(=O)c2ccco2)nn1S(=O)(=O)c1ccc(F)cc1	1.0%	-0.3	19.1	-21.2%	-9.0%	1.7
COCCN(CC(=O)Nc1cccc(C)c1C)C(=O)c1cc2c(s1)CCC2	22.4µM*	-11.9	-4.9	-5.4%	5.7%	-1.2
CC(OC(=O)c1ccc(F)c(S(=O)(=O)N2CCOCC2)c1)C(=O)NCC1CCCCC1 (centres undefined)	0.9%	41.8	-7.7	?	-2.7%	/
COc1cc(C(=O)N2CCN(S(=O)(=O)c3cc(C)ccc3C)CC2)ccc1OCC(=O)N1CCOCC1	/	4.2	?	3.2%	-3.4%	-10.1
CCn1cc(C(=O)NCc2ccco2)c(=O)c2cc(S(=O)(=O)N3CCC(C)CC3)ccc21	6.8%	-13.0	-1.8	?	?	-9.6
O=C(c1ccccc1)N1CCc2cc(CNS(=O)(=O)c3ccccc3Cl)ccc21	5.4%	/	/	0.92µM*	1.3µM*	/
